Compounds with a hit are over-represented: about 21% of the library has one in this group of screens.
NS1 function inh = influenza NS1 inhibition | Potency, µM (series often up to 46.1 µM) | hit rate 0.4% among 270,000 | AID 2326; calls by dose curve; note: actives are rising curves; nearly all actives have a fitted effect of over 50% in size
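S. cerevisiae expressing influenza A NS1, grown in glucose, washed, then diluted 1:100 into pH 6.0 -URA galactose medium with 23 nl compound. Growth recovery read as OD600; NS1-free strain serves as control.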
Pf growth 48h = inhibits P. falciparum growth in the first generation, 48 h | AID 504832 | hit rate 5.9% among 310,000 | P. falciparum luciferase growth in erythrocytes, 48 h | Potency, µM (titrated, usually from 28.7 µM), usual class: inhibitors
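Growth was read as firefly luciferase luminescence after a 48 h, 37 C, 5% CO2 exposure of compounds to reporter-bearing P. falciparum cultures (0.1% parasitemia, 2% hematocrit final) in Albumax-supplemented RPMI 1640.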
Shiga toxin inh = blocks Shiga toxin action in Vero cells | Vero cells, Shiga toxin protein synthesis inhibition reporter | inhibition, % at 38.7 µM | hit rate 9.2% among 290,000; in the data active = inhibition mostly above about 28%, no sharp cut-off; inactive = mostly below about 43%
Pf growth 96h = P. falciparum growth inhibition at 96 hour, primary screen for plastid delayed-death inhibitors; Potency, µM (titrated, usually from 28.7 µM), most hits filed as inhibitors; AID 504834; hit rate 6.9% among 320,000; P. falciparum luciferase reporter growth, 96 h
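Erythrocytes infected with luciferase-expressing P. falciparum were dispensed at 2% hematocrit and 0.05% parasitemia (final), then incubated with compounds 96 hours at 37 C in 5% CO2. Luminescence after detection reagent addition reported growth.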
Giardia FBPA inh = blocks Giardia fructose-bisphosphate aldolase activity. purified Giardia FBPA. AID 2451. A8B2U2. Potency, µM (titrated, usually from 59.6 µM), usual class: inhibitors. hit rate 0.71% among 290,000; note: nearly all actives have a fitted effect of over 55% in size
Target sequence (A8B2U2 whole entry, looked up): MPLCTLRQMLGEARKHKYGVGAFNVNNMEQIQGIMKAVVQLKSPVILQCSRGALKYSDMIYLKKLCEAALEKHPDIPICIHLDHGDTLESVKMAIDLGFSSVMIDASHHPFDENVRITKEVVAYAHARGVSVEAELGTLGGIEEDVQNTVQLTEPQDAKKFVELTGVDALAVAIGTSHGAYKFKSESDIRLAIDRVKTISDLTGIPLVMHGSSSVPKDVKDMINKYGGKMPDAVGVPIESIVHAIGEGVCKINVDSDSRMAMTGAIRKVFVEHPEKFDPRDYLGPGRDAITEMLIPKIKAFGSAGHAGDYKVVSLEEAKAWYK
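40 nM FBPA preincubated 10 min at RT with compound (up to 57.5 uM final), then substrate plus GAPDH/TPI/NAD/arsenate coupling and diaphorase/resazurin added. Fluorescence read after 20 min at RT, 525/598 nm.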
Cycloheximide cs = affects cycloheximide protein synthesis inhibition readout, counter-screen | AID 2314 | max response, % | cell reporter, cycloheximide protein synthesis inhibition counterscreen | hit rate 12% among 300,000; in the data active = max response mostly above about 13%, no sharp cut-off; inactive = mostly below about 14%; note: read at 38.3 µM for the half of the compounds with a filed dose
Numbers stand for hits; 0 = inactive; ? = inconclusive; - = no result given; [ ] = dose if it differs, or a comment. Unless noted, calls come from the whole dose curve; as a rule, active = well fitted curve in the direction sought with a large enough effect; inconclusive = small, poorly fitted or top-dose-only effect, or another doubt; inactive = no such curve, though single readings can be large; an effect the other way counts as inactive or inconclusive.

SMILES | NS1 function inh | Pf growth 48h | Shiga toxin inh | Pf growth 96h | Giardia FBPA inh | Cycloheximide cs
Cc1nc2cc(NC(=O)Nc3cccc([N+](=O)[O-])c3)ccc2n1C | 0 | 0 | - | 0 | 0 | 45.7
Cc1ccc(Cl)cc1NC(=S)N(Cc1ccco1)C(C)c1cccs1 (stereo not given) | - | 15µM | 0 | ? | 0 | 0
CC(/C=N/NC(=O)c1c(Br)cnn1C)=C\c1ccccc1 | 0 | 0 | 47.0 | 0 | 0 | 25.1
COc1cccc(-c2ccc(SCC(=O)NCCc3ccccc3)nn2)c1 | - | 0 | 0 | 0 | 0 | 0
N#CCCN(C(=O)c1cc2c(s1)-c1ccccc1S(=O)(=O)C2)c1ccccc1 | 0 | ? | 0 | ? | - | 0
COC(=O)CN1C(=O)[C@H]2[C@@H](/C=C/c3ccccc3)N3C(=O)CN(Cc4ccccc4)C(=O)[C@@]3(C)[C@H]2C1=O | 0 | 0 | 0 | 0 | 0 | 0
CCN1CCN(C(=O)/C=C/c2c(F)cccc2Cl)CC1 | 0 | 0 | 15 | 0 | 0 | 0
CCOc1ccc(NC(=O)c2ccc3[nH]c(=O)c(=O)[nH]c3c2)cc1 | 0 | 0 | 0 | 0 | 0 | 0
Cc1csc(NC(=O)C(C)Oc2ccc(Cl)cc2C)n1 (stereo not given) | - | 13µM | - | ? | - | -
CC1CCc2c(sc(NC(=O)c3c([N+](=O)[O-])cnn3C)c2C(N)=O)C1 (stereo not given) | 0 | 0 | 0 | 0 | - | 0
Nc1nc(NCCc2ccccc2)nc(NCCO)c1[N+](=O)[O-] | 0 | ? | 0 | ? | 0 | 0
CCC(=O)N1N=C(c2ccc(C)cc2)CC1c1ccco1 (stereo not given) | 0 | 0 | 0 | 0 | 0 | 0
COc1ccc(CCNC(=O)c2nonc2N)cc1OC | 0 | 0 | 0 | 4.15µM | 0 | 0
Cn1ccnc1P(=S)(c1nccn1C)N1CCOCC1 | 0 | - | 0 | 0 | 0 | 0
Cc1cccc(C2(c3cccc(C)c3)OC(=O)c3ccccc32)c1 | 0 | ? | 0 | ? | 0 | 0
CCC(c1ccccc1)c1nc(-c2cccnc2)no1 (stereo not given) | 0 | 0 | 0 | 0 | 0 | 0
C=CCCC(=O)NC1CC(C)(C)Cc2c1cnn2-c1cccc(F)c1 (stereo not given) | 0 | ? | 0 | ? | 0 | 0
COCCCN1C(=O)C(=O)/C(=C(/O)c2ccc(S(=O)(=O)N3CCCCC3)cc2)C1c1ccc(O)cc1 (stereo not given) | 0 | 0 | 0 | ? | 0 | 0
C(#CCN1CCCCC1)COCc1ccccc1 | 0 | 0 | 0 | 0 | 0 | 17.1
c1ccc(Oc2nc(NC3CCCCC3)c3[nH]cnc3n2)cc1 | - | - | 0 | - | 15.8µM | 0
CN(Cc1ccco1)c1nc(-c2cccc(C#N)c2)nc2ccccc12 | - | - | - | - | 0 | -
O=c1[nH][nH]cc1C=Nc1ccccc1O | 0 | ? | 0 | ? | 0 | 0
N#Cc1cnn2c(-c3cccc(C(F)(F)F)c3)ccnc12 | 0 | 0 | 0 | 0 | 0 | 0
Cc1ccc(O)c(C(=O)/C=C/c2ccc3c(c2)OCCO3)c1 | - | 0 | 141.6 | ? | 0 | 32.9
CCOC(=O)C(=O)N1CCN(c2nc(-c3ccc(Cl)cc3)cs2)CC1 | 0 | 0 | - | 4.65µM | 0 | 0
SMILES | NS1 function inh | Pf growth 48h | Shiga toxin inh | Pf growth 96h | Giardia FBPA inh | Cycloheximide cs
c1cncc(-c2noc(-c3ccco3)n2)c1 | 0 | 0 | 87 | ? | 0 | 56
CCCn1c(-c2ccc(F)cc2)nc2c(NCCCCN(CC)CC)nc(C)nc21 | - | - | - | - | 0 | -
CC(Oc1ccc(Cl)cc1Cl)C(=O)Nc1ncccn1 (stereo not given) | 0 | - | 0 | ? | 0 | 22
C=CCN1C(=O)C(Cc2ccc(Br)cc2)S/C1=N\N=C\c1ccco1 (stereo not given) | 0 | 0 | 0 | 12µM | 0 | 0
O=C1CCC(C(=O)Nc2ccc([N+](=O)[O-])cc2)N1 (stereo not given) | - | 0 | - | 0 | - | -
CC(C(=O)NC1CCCCC1)N(Cc1ccccc1)C(=O)c1snc(C(N)=O)c1N (stereo not given) | 0 | 0 | 0 | ? | 0 | 0
CCCCS(=O)(=O)N1CCN(S(=O)(=O)c2cccs2)CC1 | 0 | 0 | 0 | ? | - | 0
O=C1CCN(Cc2ccccc2)N1 | 0 | 0 | 0 | 0 | 0 | 0
COc1ccc(/C=C/C(=O)NC(=S)NCc2ccccc2)cc1OC | 0 | 0 | 0 | 0 | 0 | 0
COc1ccc(NC(=O)c2cc(-c3cc(C)cc(C)c3O)n[nH]2)cc1Cl | 0 | 9.3µM | 0 | ? | 0 | 0
C/C=C/c1ccc(OCCCCn2cncn2)c(OC)c1 | 0 | 0 | 54 | - | 0 | 34
OC(CNCc1ccc(F)cc1)(c1ccc(F)cc1)c1ccc(F)cc1 | 0 | ? | 0 | 13.1µM | 0 | 0
CC(=O)Nc1sc(N/N=C/c2ccccc2F)nc1-c1ccc(C)cc1 | 0 | 8.3µM | 92 | ? | 0 | 42
Cc1ccc(S(=O)(=O)N2CCCCC2)c(C)c1NS(C)(=O)=O | 0 | 0 | 0 | ? | 0 | 0
Nc1ccc2nc3c(=O)n(CCc4ccccc4)c(=O)[nH]c3nc2c1 | 0 | 0 | 0 | 0 | ? | 0
CCc1ccccc1NC(=S)NCc1ccc2c(c1)OCO2 | 0 | 0 | 0 | ? | 0 | 0
NC(CCC(=O)N[C@@H](CS)C(=O)NCC(=O)O)C(=O)O (stereo not given in full) | - | 2.1µM | - | 3µM | ? | -
COc1ccccc1C1CCN(c2ccc([N+](=O)[O-])c(OC)c2)CC1 | 0 | 0 | 64.4 | 0 | 0 | 34.7
O=C(NCC1CCCO1)c1ccccc1 (stereo not given) | 0 | 0 | 0 | ? | 0 | 0
COc1cccc(C2CC(c3c(F)cccc3Cl)n3nc(N)nc3N2)c1 (stereo not given) | 0 | ? | 0 | 0 | 0 | 0
COc1ccc(NC(=O)Cc2nnc(SCC(=O)NC3CCCCC3C)n2C)cc1 (stereo not given) | 0 | ? | 0 | 0 | - | 0
COc1cc(C2=N/C(=C\c3ccccc3)C(=O)O2)cc(OC)c1OC | - | - | - | - | 0 | -
COc1ccc(C(=O)/C=C/c2ccc3c(c2)OCCO3)cc1 | 0 | 0 | 92.2 | 0 | 0 | 30.9
CC(C)c1ccc(N=C2N=C(N)c3ccccc32)cc1 | 0 | 0 | 118 | 0 | 0 | 80
CN(C)c1ccc(C2/C(=C(/O)c3ccc(Br)cc3)C(=O)C(=O)N2C)cc1 (stereo not given) | 0 | - | 0 | 5.9µM | 0 | 0
SMILES | NS1 function inh | Pf growth 48h | Shiga toxin inh | Pf growth 96h | Giardia FBPA inh | Cycloheximide cs
COc1cc2c(cc1OC)N1C(=O)CC(OCC(=O)O)C3C4CC5(CCN5C(=O)C4=O)C2C31 (stereo not given) | 0 | 12µM | 0 | 0 | 0 | 0
COc1ccc(CCCC(=O)NC2CCCCC2)cc1 | 0 | 0 | 0 | 0 | 0 | 0
CCc1cccc(CC)c1NC(=O)CCCSc1nc2ccccc2s1 | 0 | ? | 0 | ? | 0 | 0
Cc1ccc(-c2nnc(SCc3nc4ccccc4[nH]3)n2Cc2ccco2)cc1 | 0 | ? | 0 | ? | 0 | 0
Cn1cccc1/C=C1\SC(=Nc2cccc(O)c2)NC1=O | 0 | 0 | 100 | ? | 0 | 40
CN(C(=O)COC(=O)c1c2c(nc3ccccc13)CCCC2)c1c(N)n(Cc2ccccc2)c(=O)[nH]c1=O | - | 13.1µM | - | 8.28µM | - | -
COc1ccc(Cl)cc1-c1nc(-c2ccc(Br)o2)no1 | 0 | - | 0 | 0 | 0 | 0
Cc1ccc(-c2nc(-c3ccccc3)no2)cc1 | 0 | - | 64 | 0 | 0 | 38
CCOC(=O)CN1CC23C=CC(O2)C(C(=O)NCc2ccc(C)cc2)C3C1=O (stereo not given) | 0 | - | 0 | 10.4µM | 0 | 0
